The list is not random: actives were taken first. Their share in the collection is about 18%.
TDP1 cell noCPT – qHTS for Inhibitors of human tyrosyl-DNA phosphodiesterase 1 (TDP1): qHTS in cells in absence of CPT. AID 686978, 2013. Potency, µM (titrated, usually from 46.2 µM), without a hit: top-dose activity change, negative = growth inhibition, usual class: inhibitors. DT40 Tdp1-/- hTDP1 cells, no CPT, ATP luminescence, 48 h. actives 15% (n = 420,000); further: potency means the concentration at half of the fitted maximal effect; nearly all actives have a fitted effect of over 55% in size
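Chicken DT40 Tdp1-/- cells stably complemented with human TDP1 were seeded at 400 cells/well with DMSO in place of 20 nM camptothecin. After compound pinning, cells grew at least 48 hr at 37 °C; viability read by CellTiter-Glo luminescence.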
Gal4-VP16 FLuc – counter-screen for ROR gamma inhibitors: Gal4-VP16 reporter | Drosophila S2 Gal4-VP16 UAS-luciferase, luminescence, 20 h | Potency, µM (series often up to 53.6 µM), inactives show at the highest dose activity, negative = inhibition, actives largely listed as inhibitors | actives 3.5% (n = 310,000) | AID 2546;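 further: Gal4-VP16 expression switched on by copper sulfate through the metallothionein promoter; potency means the concentration at half of the fitted maximal effect; nearly all actives have a fitted effect of over 50% in size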
LDHA block – blocks human lactate dehydrogenase A; AID 1347041; P00338; activity change, % (values are at about 110 or 230 µM); purified LDHA, NADH/diaphorase-resazurin fluorescence; active compounds read low; actives 0.15% (n = 480,000); in the data active means activity change below about -30%; inconclusive means mostly about -25% to -30%;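 further: plate controls were DMSO wells for no effect and wells without enzyme for full effect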
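Human LDH5 at 2 nM final in Tris HCl pH 7.4 with 0.06 mM NADH and 0.2 mM pyruvate, reacted 5 minutes at room temperature. Remaining NADH coupled via diaphorase/resazurin; resorufin fluorescence read at 0 and 20 minutes, normalized to enzyme-free and DMSO wells.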
RORg inh – blocks mouse ROR gamma transcriptional activity. Drosophila S2 Gal4-RORgamma UAS-luciferase reporter, 20 h. Potency, µM (top dose mostly 53.6 µM), inactives show top-dose activity change, negative = inhibition, usual class: inhibitors. actives 5.4% (n = 310,000). AID 2551; further: potency means the concentration at half of the fitted maximal effect; nearly all actives have a fitted effect of over 60% in size
Target sequence (P51450 whole entry, looked up, the tested form may be a part): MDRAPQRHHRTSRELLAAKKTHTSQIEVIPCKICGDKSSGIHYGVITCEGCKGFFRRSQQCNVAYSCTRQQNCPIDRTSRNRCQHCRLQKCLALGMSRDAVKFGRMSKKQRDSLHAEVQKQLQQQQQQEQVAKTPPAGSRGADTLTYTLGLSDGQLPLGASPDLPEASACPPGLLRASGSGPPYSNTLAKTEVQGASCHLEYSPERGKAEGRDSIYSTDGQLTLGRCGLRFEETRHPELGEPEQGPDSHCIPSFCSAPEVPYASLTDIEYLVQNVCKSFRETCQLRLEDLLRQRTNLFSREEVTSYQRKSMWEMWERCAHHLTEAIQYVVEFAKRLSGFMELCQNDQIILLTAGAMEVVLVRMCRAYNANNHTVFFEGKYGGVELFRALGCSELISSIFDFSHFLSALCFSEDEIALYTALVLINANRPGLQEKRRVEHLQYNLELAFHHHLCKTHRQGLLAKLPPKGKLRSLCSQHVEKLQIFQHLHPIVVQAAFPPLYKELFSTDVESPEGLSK
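In this cell-based reporter format, copper sulfate (700 uM final) drives Gal4–ROR gamma fusion expression from a metallothionein promoter in Drosophila Schneider cells; compounds preincubated 1 hr, reporter read after 20 hr at ambient temperature.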
DT40 TDP1 CPT – DT40-hTDP1 cell growth loss with CPT | chicken DT40 Tdp1-/-;hTDP1 cells + 20 nM CPT, ATP luminescence, 48 h | AID 686979 | actives 12% (n = 420,000) | Potency, µM (series often up to 46.2 µM), inactives show at the top dose activity change, negative = growth inhibition, actives largely listed as inhibitors; further: potency means the concentration at half of the fitted maximal effect; nearly all actives have a fitted effect of over 55% in size
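Chicken DT40 Tdp1-/- cells stably complemented with human TDP1 were seeded at 400 cells/well in medium containing 20 nM camptothecin, exposed to pin-transferred compounds, and grown at 37 °C for at least 48 hr. Viability was read as ATP luminescence.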
IL1B secr inh – inflammasome signaling inhibition, IL-1 beta readout. AID 743279. actives 4.7% (n = 360,000). activity change, % at 57.5 µM. THP-1 LPS/ATP IL-1B secretion, AlphaLISA, 16 h; active compounds read low; in the data active means activity change below about -50%; inconclusive means mostly about -30% to -49%
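THP-1 cells pretreated 1 hr with compounds (up to 57.5 uM final), then stimulated with LPS (250 ng/mL final) plus ATP (1.25 mM final); secreted IL-1B measured by AlphaLISA after 16 hr, decreased signal indicating inhibition.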
Numbers without * were called inactive; i = inactive; ? = inconclusive; · = not tested or not shown; [ ] = dose if it differs, or a comment. Unless noted, the call rests on the fitted dose curve; in most records, active means well fitted curve in the direction sought with a large enough effect; inconclusive means small, poorly fitted or top-dose-only effect, or another doubt; inactive means no such curve, though single readings can be large; an effect the other way counts as inactive or inconclusive. Unless noted, on the % scale 0 is the no-effect control and ±100 the full control effect.

SMILES	TDP1 cell noCPT	Gal4-VP16 FLuc	LDHA block	RORg inh	DT40 TDP1 CPT	IL1B secr inh
COc1ccc(NC(=O)c2ccc(Br)o2)cc1NC(=O)c1cccc(C)c1	·	·	4.4	·	·	·
COc1ccc(CCNC(=O)c2ccc3c(c2)ncn3-c2ccc(C)cc2C)cc1OC	20.6µM*	·	7.2	·	?	·
CCc1ccc(S(=O)(=O)N/N=C\c2cn(CC(N)=O)c3ccccc23)cc1	-16.0%	·	-1.7	·	-14.2%	i
CC(C)n1cc(/C=N/Nc2ccc(C(=O)O)cc2)c2ccccc21	1.6%	0.316µM*	-0.5	0.0316µM*	-0.3%	40.6
COCCNc1ncnc2ccc(-c3ccccc3C(F)(F)F)cc12	20.6µM*	-14.8%	·	?	13µM*	·
CCc1ccc(-n2nc(C)c3c(C(=O)Nc4ccc(Cl)cc4)cc(C)nc32)cc1	13µM*	·	0.7	·	?	·
Cc1[nH]c2ccccc2c1CCNC(=S)NC(C)(C)C	·	·	5.8	·	·	·
COc1ccc(-c2nc(SCCOc3cc(C)ccc3C(C)C)n3[nH]c(=O)cc3n2)cc1	18.4µM*	·	3.8	·	?	·
COc1ccc(NC(=S)NC(C)C(c2ccccc2)N2CCOCC2)cc1 (stereo unspecified)	-27.7%	?	-3.2	4.47µM*	?	-0.2
CN(C)S(=O)(=O)c1ccc(C(=O)NCc2cccs2)cc1	1.3%	-3.4%	-0.9	2.9%	2.4%	-5.1
C/C(=N\Nc1cccc([N+](=O)[O-])c1)c1cc(F)ccc1O	13µM*	-23.0%	-8.7	-11.4%	?	-10.1
O=C(c1ccc(N2CCCC2=O)cc1)N1CCN(c2cccc(C(F)(F)F)c2)CC1	23.1µM*	·	-1.7	·	16.4µM*	?
N#Cc1ccc(NCC(=O)Nc2ccccc2)cc1	·	·	-0.8	·	·	·
CC(NC(=O)Cc1c(Cl)cccc1Cl)c1ccccn1 (stereo unspecified)	·	·	-5.6	·	·	·
COc1ccccc1CNC(=O)c1ccc2c(c1)nc(C)n2-c1ccc(Br)cc1	·	·	2.7	·	·	·
Cc1ccc(CSCC(=O)N2CCOCC2)cc1	10.3µM*	7.8%	-2.6	37.1%	6.51µM*	13.6
COc1ccc(C)cc1NC(=O)C(C)OC(=O)c1ccsc1 (stereo unspecified)	·	·	-0.6	·	·	·
CCc1ccc(NC(=O)CSc2nc(=O)n(CCCN3CCOCC3)c3c2CCCC3)cc1	-21.7%	·	0.2	·	-18.5%	?
CCCn1c(N2CCN(Cc3ccc(Cl)cc3)CC2)nc2ccccc21	11.6µM*	?	-1.2	11.2µM*	?	-17.7
CC1=C(c2ccc(C(C)C)cc2)S(=O)(=O)N=C1N1CCN(C(=O)c2ccco2)CC1	-16.2%	-2.0%	-10.8	-1.0%	-23.5%	10.7
COc1cc2c(cc1OC)/C(=C/S(=O)(=O)c1ccc(C)c(C)c1)NCC2	·	·	-4.0	·	·	·
CCOc1ccc2nnnn2n1	5.6%	-1.6%	-5.7	-25.1%	-0.3%	15.4
O=C(Nc1ccccc1)c1cc2c(=O)c3ccccc3oc2nc1C(F)(F)F	-8.5%	-16.8%	-7.8	-12.2%	5.2%	0.0
NC(=O)Cn1cc(/C=N\NS(=O)(=O)c2ccc(F)cc2)c2ccccc21	23.1µM*	-7.4%	-4.6	28.5%	-3.0%	i
O=C(c1[nH]c(C(F)(F)F)nc1-c1ccccc1)N1CCc2c([nH]c3ccccc23)C1	5.8µM*	·	1.9	·	5.8µM*	56.2
SMILES	TDP1 cell noCPT	Gal4-VP16 FLuc	LDHA block	RORg inh	DT40 TDP1 CPT	IL1B secr inh
CC1CCCCN1S(=O)(=O)c1ccc(C(=O)N(CCCN(C)C)c2nc3ccc(Br)cc3s2)cc1 (stereo unspecified)	?	?	-2.6	?	20.6µM*	-105.0*
Cc1onc(-c2ccccc2Cl)c1C(=O)NCCn1c(C)cc2ccccc21	29.1µM*	4.6%	-1.7	2.2%	?	-9.8
N#Cc1ccc(C(=O)NC2CCSc3ccccc32)cc1 (stereo unspecified)	·	·	6.3	·	·	·
COc1cccc(-c2cc(C(=O)NCCc3cccs3)[nH]n2)c1	·	·	6.8	·	·	·
CNC(=O)c1ccc(CSc2nc3ccncc3n2Cc2ccc(C)cc2)cc1	?	·	-3.0	·	?	·
COc1cc(/C=C2/CCc3ccccc3C2=O)cc(OC)c1OC	14.6µM*	-5.4%	7.2	-6.5%	?	-99.0*
O=C(O)CCCNc1cc(N2CCC3(CC2)OCCO3)c2noc3c2c1C(=O)c1ccccc1-3	·	-3.9%	·	-28.9%	·	·
CCOc1ccccc1Oc1c(C)oc2cc(OC(C)=O)ccc2c1=O	·	·	0.1	·	·	·
O=C(c1ccccc1)N1CCN(C2CCCCC2)CC1	?	-1.2%	-15.6	0.3%	-7.8%	14.8
COc1ccc(-c2nc3cc(C)ccc3cc2CN(C(=O)c2cccs2)C2CC2)cc1OC	13µM*	·	·	·	?	·
COc1ccccc1C(C)Nc1ccc(S(=O)(=O)N2CCN(C)CC2)cc1[N+](=O)[O-] (stereo unspecified)	?	·	-0.3	·	?	-15.5
C/C(=N\NC(=O)c1ccccc1F)c1cccc(NC(=O)c2ccc(C)cc2)c1	16.4µM*	-8.3%	-4.9	-31.4%	?	-4.3
COc1ccc(C(=O)NCC(=O)N/N=C/c2cn(C)c3ccccc23)cc1OC	1.2%	-5.5%	-1.2	3.0%	-9.7%	-9.4
Cc1ccc(C2NC(=O)c3ccccc3N2)s1 (stereo unspecified)	4.61µM*	11.0%	-3.1	?	5.8µM*	21.5
Cc1csc(=O)n1CC(=O)OCC(=O)c1c(N)n(CC(C)C)c(=O)n(C)c1=O	23.1µM*	·	-4.3	·	?	11.9
C=CCN(CC=C)Cc1cc(=O)oc2ccc3ccccc3c12	16.4µM*	·	-1.3	·	16.4µM*	0.0
Cc1nnc2n(-c3ccc(Cl)cc3)c(=O)c3c4c(sc3n12)CN(C)CC4	·	-7.2%	·	3.1%[10 µM]	·	·
OC1(c2ccc(OC(F)F)cc2)CSC(=Nc2cccnc2)N1Cc1ccco1 (stereo unspecified)	-88.3%	?	0.1	?	-75.7%	-77.3*
Cc1ccc2oc(C(=O)Nc3ccc(S(=O)(=O)Nc4cc(C)nc(C)n4)cc3)cc(=O)c2c1	·	·	1.2	·	·	·
COc1ccc2c(CN(C)CCOc3ccccc3Cl)cc(=O)oc2c1	·	·	-0.6	·	·	·
CCCNC(=O)C1CCCN1S(=O)(=O)c1ccc(Br)s1 (stereo unspecified)	·	·	-4.3	·	·	·

Compound activity deposited in PubChem BioAssay by National Center for Advancing Translational Sciences (NCATS).
